# From PubChem BioAssay AID868 (SRMLSC, 2007)
# Hit rate of the full screen: of about 190,000 compounds, about 3,500 (1.8%) were called active. For the sample, actives were picked, then their nearest neighbours and some compounds at random. Values without a mark were called inactive.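 The calls were made as follows: active = inhibition above a set limit, 3 SD over mean compound inhibition (cut at about 8.4% in these data); inactive = the rest.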
# Test: inhibitors of the yeast RAM network, primary screen, dse1pr::URA3 reporter, 5-FOA selection (AID 868);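 also: 0% = DMSO-only wells with no growth and 100% = 10 µM 1-NA-PP1 full growth; inhibition rescues growth on 5-FOA so higher OD means more RAM inhibition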
# Details: S. cerevisiae dse1pr::URA3 reporter, 5-FOA growth OD615, 2 d; at 50 µM; stronger effect = higher value; analog-sensitive cbk1-as2 kinase mutant strain
row,Structure (SMILES),inhibition
1,Cc1cc(Cl)ccc1OCCCC(=O)NCc1ccccn1,-1.48%
2,O=C(CSc1nc(O)c(Cc2ccccc2)c(=O)[nH]1)Nc1nc2c(s1)CCCC2,2.38%
3,CN(C)/C=C/C(=O)c1cnc2sccn2c1=O,3.34%
4,COc1cc(OC)cc(-c2nnc(N(C)C(=O)c3ccncc3)s2)c1,0.96%
5,COc1ccc(NS(=O)(=O)c2ccc(NC(C)=O)cc2)cc1OC,1.03%
6,NS(=O)(=O)c1ccc(NC(=S)NC(=O)c2cccnc2)cc1,0.14%
7,CC1=C(C(=O)Nc2ccccc2)C(c2ccco2)C(C#N)=C(SCC(N)=O)N1 (stereo not given),-0.14%
8,COc1cccc(NC(=O)CC2C(=O)NCCN2C(=S)Nc2ccc(F)cc2)c1 (stereo not given),4.21%
9,CCNC(=O)NC(=O)C(C)OC(=O)C1CCN(S(=O)(=O)c2ccccc2F)CC1 (stereo not given),-0.96%
10,COc1ccc(N2CCN(C(C)=C3C(=O)c4ccccc4C3=O)CC2)cc1,-1.52%
11,COc1cc(NC(=O)COC(=O)CSc2ccc3ccccc3c2)c(C)cc1[N+](=O)[O-],2.2%
12,S=c1ccc2ccccc2[nH]1,-0.88%
13,S=C1Nc2cc(Cl)ccc2Sc2ccccc21,0%
14,COC(=O)c1sccc1NC(=O)c1csc2c1CCCC2,12% (active)
15,O=C(COc1cccc2ccccc12)Nc1cc(S(=O)(=O)N2CCOCC2)ccc1N1CCOCC1,3.39%
16,O=C(COC(=O)CNC(=O)c1ccccc1F)NCC(F)(F)F,3.2%
17,CCNC(=S)N(CCc1c(C)[nH]c2ccc(C)cc12)Cc1ccco1,9.53% (active)
18,COC(=O)Cc1csc(Nc2c(C)n(C)n(-c3ccccc3)c2=O)n1,1.09%
19,COc1ccc(CCNC(=O)C(=O)NCc2ccccc2C)cc1OC,0.77%
20,COc1ccc(/C(C)=N/Nc2cc(C(F)(F)F)ccc2Cl)c(OC)c1,13.5% (active)
21,C/C(=N\Nc1nc(N2CCOCC2)nc(N2CCOCC2)n1)c1ccc([N+](=O)[O-])cc1,1.78%
22,N#C/C(=C(/O)COC(=O)COc1ccc(Cl)cc1)c1nc2ccccc2[nH]1,3.15%
23,Cc1ccc(C(=O)NC(=S)Nc2ccc(N3CCOCC3)cc2)cc1,0.79%

row,Structure (SMILES),inhibition
1,Cc1cc2ccccc2n1CCNC(=O)COc1ccc2ccccc2c1,11.6% (active)
2,COCCNC(=O)C(c1ccc(O)cc1)N(C(=O)CCC(=O)Nc1nccs1)c1ccc(C)cc1 (stereo not given),0.98%
3,O=C(NCCc1ccco1)c1nn(Cc2ccccc2)c(=O)c2ccccc12,11.2% (active)
4,COC(=O)CSc1nc2c(c(C3CC=CCC3)c1C#N)CCC2 (stereo not given),8.53% (active)
5,O=C(CN1CCN(Cc2ccc(F)cc2Cl)C1=O)NCc1cccs1,0.13%
6,Fc1ccc(-n2c(Cc3ccccc3)nnc2SCc2nc(-c3ccc(Cl)cc3)no2)cc1,14.2% (active)
7,CN(C)CCOc1cccc(Br)c1,1.41%
8,Cc1cc([N+](=O)[O-])ccc1NC(=O)c1ccc(NC(=O)C(C)C)cc1,0%
9,COc1cc(CN(C)Cc2nc3cc(C(F)(F)F)ccc3c(=O)[nH]2)ccc1OC(F)F,2.67%
10,CC(=O)Nc1ccn(Cc2c(F)cccc2Cl)n1,0.11%
11,Cc1c(NS(=O)(=O)c2ccc(NC3CCCC3)c([N+](=O)[O-])c2)c(=O)n(-c2ccccc2)n1C,4.03%
12,O=C(NCCc1ccc(F)cc1)c1n[nH]c2ccccc12,-0.97%
13,CCC1CCCCN1C(=O)CSc1nc(C)cc(C)n1 (stereo not given),-1.36%
14,COc1ccc(/C=C2\SC(=N)N(c3ccc(F)cc3)C2=O)cc1,2.04%
15,CC(=O)Nc1ccccc1NC(=O)c1cc(C)cc(C)c1,1.49%
16,CCOC(=O)CC(=O)CSc1nc(-c2ccccc2)cc(-c2ccc(Cl)cc2)c1C#N,13.1% (active)
17,CN1CCNC(=O)C1CC(=O)N1CC=C(c2ccc(F)cc2)CC1 (stereo not given),-0.5%
18,O=C(OCc1nnc(-c2ccccc2)o1)c1ccc2c(c1)C(=O)N(CCc1ccccc1)C2=O,4.12%
19,CCCn1c(=O)c2c(C(F)(F)F)cc(-c3cccs3)nc2n(CCC)c1=O,2.68%
20,CC(=O)Nc1cccc(Oc2cc(C#N)c(C#N)cc2N2CCOCC2)c1,0.91%
21,O=C1CCC(CCC(=O)N2CCCC(C(=O)c3ccc(Cl)cc3)C2)=NN1 (stereo not given),2.49%
22,CS(=O)(=O)N1CCc2cc(C(=O)Nc3ccccc3)ccc21,3.82%
23,Cc1ccc(N2C(=O)C3CC3C2=O)cc1 (stereo not given),0%

row,Structure (SMILES),inhibition
1,COc1ccc(C2C=C(c3ccc(Br)cc3)Nc3nc(NS(C)(=O)=O)nn32)cc1 (stereo not given),13.4% (active)
2,CCC(C)(C)c1ccc(Oc2ccc(NC(=O)COC(=O)C3=COCCO3)cc2)cc1,12.6% (active)
3,O=c1oc2ccccc2cc1-c1csc(Nc2ccc(O)cc2)n1,11.1% (active)
4,NS(=O)(=O)c1ccc(CCNC(=O)c2ccc([N+](=O)[O-])cc2[N+](=O)[O-])cc1,0%
5,O=C(O)/C=C/C(=O)NNc1ccc([N+](=O)[O-])cc1,0.13%
6,CC(NC(=O)COC(=O)c1ccc(Cl)cc1O)c1ccc(F)cc1 (stereo not given),3.6%
7,CCn1c(Cc2ccccc2)nnc1SCC(=O)Nc1ccccc1,1.42%
8,COCCN(C(=O)C(C)C)c1nnc(-c2ccc(C(C)(C)C)cc2)s1,19.7% (active)
9,CC(=O)N(CCCN(C)C)c1nc2ccc(C)cc2s1,3.5%
10,COCCNC(=S)N1CCC(NC(=O)C23CC4CC(CC(C4)C2)C3)CC1,-0.25%
11,Cc1ccc(-c2noc(CSc3nnc(-c4ccncc4)n3-c3ccc(F)cc3)n2)cc1,2.42%
12,COc1ccc(CCNC(=O)CC2SC(=Nc3cc(C)cc(C)c3)NC2=O)cc1OC (stereo not given),1.51%
13,O=S(=O)(Nc1ncccn1)c1ccc(NS(=O)(=O)c2cccc(Cl)c2Cl)cc1,1.52%
14,Cc1ccc(NC(=O)CN2CCCCC2)c2c1CC(C)(C)O2,0.63%
15,O=C(Cc1coc2ccc3ccccc3c12)NCc1cccs1,1.23%
16,COc1ccc(NC(=O)COC(=O)CNC(=O)C2CCCCC2)cc1,0.13%
17,Cc1cc(C)cc(C(=O)N(CCc2ccccc2)C2=CC3CCC(C2)N3C)c1 (stereo not given),0.13%
18,C/C=C(\C)C(=O)NCCN1C2=NC[C@H](Cc3ccc(O)cc3)N2C[C@@H]1Cc1ccc(OC)cc1,-1.63%
19,COc1cc(N2CCCC2)c(OC)cc1/C=C(/C#N)c1cccc(Br)c1,8.59% (active)
20,COc1ccc(-c2cc(C(F)(F)F)nc(SCCC(=O)NCc3ccco3)n2)cc1,8.41% (active)
21,Cc1cc(C2=NNC(=Nc3ccc(S(=O)(=O)N4CCOCC4)cc3)SC2)c(C)n1CC1CCCO1 (stereo not given),5.9%
22,COc1ccc2c(c1)CCC/C2=N\OC(=O)c1ccccc1F,0%
23,COc1c(C)cc(C(=O)C2CCCN(S(=O)(=O)c3c(C)noc3C)C2)cc1C (stereo not given),5.32%

row,Structure (SMILES),inhibition
1,Cc1nn(-c2ccccn2)c2c1C(c1ccncc1)C1=C(CC(C)(C)CC1=O)N2 (stereo not given),-0.66%
2,COc1ccc(C2C(C(C)=O)=C(O)C(=O)N2CCc2c[nH]c3ccccc23)cc1 (stereo not given),3.37%
3,CCCC(=O)n1nc(NCc2ccc(OC)cc2)nc1NCc1ccc(OC)cc1,6.99%
4,CCn1cc(C(=O)N/N=C(/C)c2ccc(F)cc2)c(=O)c2cc(F)c(N3CCCC3)cc21,0.79%
5,C=CCn1cc(-c2cccc(C(F)(F)F)c2)cc(C#N)c1=O,1.24%
6,Cc1c(CN2CCC(C)CC2)c(=O)n(-c2ccccc2)n1C,0.66%
7,COc1cc(NC(=O)N2CCOCC2)cc(OC)c1,0.39%
8,CC(=O)c1cccc(-n2nnnc2SCC(=O)NNC(=O)C2CCCCC2)c1,3.03%
9,CSc1nc2c(c(=O)[nH]1)C(c1cccc(Cl)c1Cl)CC(=O)N2 (stereo not given),5.93%
10,C(=N\N1CCN(c2ccccn2)CC1)/C1=C(N2CCOCC2)C(=C/c2ccccc2)/CC1,-0.25%
11,OCCC1CN(Cc2ccccc2-c2ccco2)CCN1Cc1ccsc1 (stereo not given),0.13%
12,Cc1cccc(N=Nc2c(C)[nH]n(-c3ccccc3)c2=O)c1,7.54%
13,Cc1cc(NS(=O)(=O)c2ccccc2)no1,1.83%
14,CC(NC(=O)COC(=O)C1CCN(S(=O)(=O)c2ccccc2C(F)(F)F)CC1)c1ccccc1 (stereo not given),8.48% (active)
15,CN(C)c1ccc(C(=S)N2CCN(C(=S)Nc3ccc(Cl)cc3)CC2)cc1,4%
16,COC(=O)[C@@H](NC(=O)Nc1cc(Cl)ccc1C)C(C)C,1.68%
17,NS(=O)(=O)c1ccc(NC(=S)NC(=O)c2cccc(Br)c2)cc1,15.5% (active)
18,CCOC(=O)Cc1ncccc1C(=O)Nc1ccc(OC(F)(F)F)cc1,-0.27%
19,COc1ccccc1NC(=O)CSc1nc2sc(C)c(C)c2c(=O)n1Cc1ccco1,4.61%
20,CCC1CCCCN1CCCNC(=O)c1cc2c(Cl)nc3ccccc3c2s1 (stereo not given),1.99%
21,CC(C)Oc1ccc(CCc2n[nH]c(=S)n2Cc2ccccc2)cc1,6.59%
